Screens deposited in PubChem by National Center for Advancing Translational Sciences (NCATS).
Hits are enriched below; roughly 19% of the tested compounds scored in any of these assays.
TGFb inhibitor: inhibitors of TGF-b signaling; 1.2% of 410,000 active; HepG2 CAGA-GFP TGF-b/SMAD3 reporter, GFP fluorescence, 18 h; TGF-beta stimulated, 500 pg/mL final; Potency, µM (titrated, usually from 46.1 µM), without a hit: top-dose activity, negative = inhibition, usual class: inhibitors; also: potency is read from the fitted curve at half-maximal effect; % is scaled to controls: 0 for no effect and ±100 for the full control effect; nearly all actives have a fitted effect of over 65% in size
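Cell-based qHTS in HEPG2 carrying a CAGA-GFP Smad reporter; compounds added before 500 pg/mL final TGF-beta, 18 h incubation at 37 degrees C, GFP fluorescence quantified per cell by imaging cytometry.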
TDP1 cell CPT: DT40-hTDP1 cell growth loss with CPT. chicken DT40 Tdp1-/-;hTDP1 cells + 20 nM CPT, ATP luminescence, 48 h. Potency, µM (titrated, usually from 46.2 µM), without a hit: top-dose activity change, negative = growth inhibition, hits mostly inhibitors. 12% of 420,000 active. AID 686979; also: potency is read from the fitted curve at half-maximal effect; % is scaled to controls: 0 for no effect and ±100 for the full control effect; nearly all actives have a fitted effect of over 55% in size
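Chicken DT40 Tdp1-/- cells complemented with human TDP1, 400 cells/well, exposed to compounds plus 20 nM camptothecin for at least 48 h at 37 C; viability read as ATP content by CellTiter-Glo luminescence.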
HepG2 tox: HepG2 cytotoxicity, counter-screen for TGF-b inhibitors | HepG2 CAGA-GFP viability, ATP luminescence, 18 h | Potency, µM (top dose mostly 46.1 µM), for the others: at the top dose activity change, negative = cytotoxicity, actives largely listed as cytotoxic | 0.76% of 410,000 active; also: potency is read from the fitted curve at half-maximal effect
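HepG2 CAGA-GFP cells (1000/well, DMEM with 1% FBS) received compound, then TGF-beta at 500 pg/mL final, and were incubated 18 hours at 37 degrees C. Viability was read by CellTiter-Glo luminescence. Media-only wells were set as complete cell-killing and DMSO as no toxicity.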
IL-1B inflam inh: inhibitors of inflammasome signaling (IL-1 beta secretion). THP-1 LPS/ATP IL-1B secretion, AlphaLISA, 16 h; hits give low values. activity change, % at 57.5 µM. 4.7% of 360,000 active; in the data active = activity change below about -50%; inconclusive = mostly about -30% to -49%; also: % is scaled to controls: 0 for no effect and ±100 for the full control effect
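Secreted IL-1B measured by AlphaLISA bead assay after 16 h compound exposure of THP-1 cells; compounds (final up to 57.5 uM) added 1 h before LPS (250 ng/mL) and ATP (1.25 mM) stimulation; lower signal means less secretion.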
TDP1 cell noCPT: qHTS for Inhibitors of human tyrosyl-DNA phosphodiesterase 1 (TDP1): qHTS in cells in absence of CPT. 15% of 420,000 active. AID 686978, 2013. Potency, µM (highest dose often 46.2 µM), inactives show top-dose activity change, negative = growth inhibition, hits mostly inhibitors. DT40 Tdp1-/- hTDP1 cells, no CPT, ATP luminescence, 48 h; also: potency is read from the fitted curve at half-maximal effect; % is scaled to controls: 0 for no effect and ±100 for the full control effect; nearly all actives have a fitted effect of over 55% in size
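Readout: luminescence from CellTiter-Glo after 30 min in the dark at RT. Cells: DT40 Tdp1-/- with stable hTDP1, 400/well. Exposure: compounds alone, ≥48 hr, 37 °C.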
TDP1 block: TDP1 (human) enzyme inhibition | 0.28% of 350,000 active | Q9NUW8 | Potency, µM (top dose mostly 130 µM), inactives show at the highest dose activity change, negative = inhibition, hits mostly inhibitors | recombinant TDP1, AlphaScreen DNA substrate cleavage; also: potency is read from the fitted curve at half-maximal effect; % is scaled to controls: 0 for no effect and ±100 for the full control effect; nearly all actives have a fitted effect of over 40% in size
Target sequence (Q9NUW8 whole entry, looked up): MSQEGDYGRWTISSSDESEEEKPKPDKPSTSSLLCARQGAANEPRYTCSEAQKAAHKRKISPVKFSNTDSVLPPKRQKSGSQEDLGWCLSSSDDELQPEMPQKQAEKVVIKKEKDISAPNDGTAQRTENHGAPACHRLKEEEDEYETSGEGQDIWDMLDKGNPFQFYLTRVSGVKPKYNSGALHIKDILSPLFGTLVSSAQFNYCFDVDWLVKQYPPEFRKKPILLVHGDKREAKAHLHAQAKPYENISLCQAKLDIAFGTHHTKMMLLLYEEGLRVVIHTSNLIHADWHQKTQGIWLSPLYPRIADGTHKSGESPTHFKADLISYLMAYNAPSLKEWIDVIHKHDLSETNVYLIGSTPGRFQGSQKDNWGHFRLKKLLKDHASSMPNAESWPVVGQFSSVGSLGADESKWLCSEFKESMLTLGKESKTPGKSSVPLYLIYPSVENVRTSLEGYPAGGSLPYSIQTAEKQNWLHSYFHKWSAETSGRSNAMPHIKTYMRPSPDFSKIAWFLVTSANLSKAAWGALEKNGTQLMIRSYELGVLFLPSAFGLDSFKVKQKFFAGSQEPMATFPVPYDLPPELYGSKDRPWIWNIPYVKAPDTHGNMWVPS
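AlphaScreen read-out: signal falls as enzyme removes the 3' tyrosine-FITC from a 5'-biotinylated DNA oligo (15 nM, 5 min, RT). Enzyme was E. coli-made recombinant Tdp1 at 1 nM, exposed to compound for 15 min beforehand; beads 10 ug/ml, 10 min.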
* = called active by the depositor; i = inactive; u = inconclusive; x = no result shown; [ ] = another dose, or the depositor's remark. Unless noted, calls follow the shape of the dose curve; as a rule, active = well fitted curve in the direction sought with a large enough effect; inconclusive = small, poorly fitted or top-dose-only effect, or another doubt; inactive = no such curve, though single readings can be large; an effect the other way counts as inactive or inconclusive.

SMILES	TGFb inhibitor	TDP1 cell CPT	HepG2 tox	IL-1B inflam inh	TDP1 cell noCPT	TDP1 block
COc1ccc(C2Nc3ccccc3C(=O)N2Cc2ccccc2)cc1CSc1ccccn1 (stereo not drawn)	-35.0%	23.1µM*	5.2%	x	18.4µM*	1.0%
CCOC(=O)[C@]12CCCC=C1N(Cc1ccc(Cl)cc1Cl)C(=O)[C@H](CC(=O)NCCc1ccccc1OC)C2	x	u	x	0.0	23.1µM*	x
COc1ccc(Br)cc1CNC(=O)CSc1n[nH]c(-c2ccccc2)n1	u	13µM*	-28.4%	x	20.6µM*	5.4%
CCOc1ccc(-c2cc3c(=O)n(CC(=O)NCc4ccc(Cl)cc4)ccn3n2)cc1	0.0%	-14.0%	2.6%	x	0.2%	1.2%
COc1cc(NC(=O)CN2C(=O)CCc3cc(Br)ccc32)cc(OC)c1OC	1.6%	u	-8.9%	x	u	1.8%
CCCc1cc(NCc2ccccn2)n2nc(C)c(-c3ccccc3)c2n1	u	0.581µM*	-41.3%	22.3	0.92µM*	6.8%
Cc1nn2c(=O)cc(COC(=O)c3ccccc3NC(=O)c3ccccc3C)nc2s1	2.4%	3.1%	-21.0%	x	-2.1%	3.8%
COc1ccc(NC(=S)Nc2ccc3nsnc3c2)cc1	u	6.51µM*	-12.7%	-3.9	18.4µM*	0.0%
Cc1ccc(S(=O)(=O)CCC(=O)Nc2ccc(OC(F)(F)F)cc2)cc1	u	20.6µM*	1.9%	x	u	-1.1%
CC(C)CCNC(=O)Cc1ccc(NC(=O)N2CCCCc3ccccc32)cc1	-1.7%	-24.2%	-0.2%	x	u	7.1%
CCN1CCN(c2nc(N)c([N+](=O)[O-])c(Nc3cccc(C)c3)n2)CC1	u	u	-0.7%	x	u	2.2%
O=c1c(-c2ccc(Cl)cc2)nc2cnc(N3CCOCC3)nc2n1Cc1ccc(F)cc1	x	2.4%	x	x	23.5%	x
COCCOC(=O)c1c(C)oc2ccc(NS(=O)(=O)c3ccccc3)cc12	-2.1%	-3.1%	-7.0%	-5.5	-22.9%	2.4%
COc1cccc(CNC(=O)CNC(=S)N(Cc2ccccc2)Cc2ccccc2F)c1	u	u	-23.4%	u	u	2.9%
O=C(NCc1ccccc1)NC(=O)c1ccccc1F	-7.1%	-5.4%	-3.3%	10.2	5.3%	2.0%[56.1 µM]
COc1ccc(C(=O)/C=C/Nc2c(C)n(C)n(-c3ccccc3)c2=O)cc1OC	-16.8%	23.1µM*	-18.6%	-11.1	16.4µM*	5.2%
Cc1nc(N)sc1N=Nc1ccccc1C(F)(F)F	0.0%	u	-20.9%	-70.8*	u	x
Cc1oc(C)c2c(=O)ccc3c(c12)OC(N)=C(C#N)C3c1ccccc1 (stereo not drawn)	22.4%	u	-7.2%	-8.5	u	-5.6%
Cc1ccc2nc(N(CCN(C)C)C(=O)/C=C/c3cccs3)sc2c1	-0.8%	u	-25.5%	u	16.4µM*	-1.1%
Cc1ccccc1OCC(=O)Nc1ccc(C(=O)OCc2cc(=O)n3ccsc3n2)cc1	3.8%	u	-31.3%	x	-13.1%	6.2%
O=C(NCc1ccccc1)c1cccn1-c1nnc(N2CCCC2)s1	-8.0%	-21.1%	0.9%	x	u	2.6%
CCOC(=O)c1ccc2c(c1)N(C(CC)C(=O)Nc1ccccc1OC)C(=O)c1ccccc1S2 (stereo not drawn)	-8.3%	x	-18.4%	x	x	0.6%
CC(C)c1ccc(NC(=O)C2CCCN(S(=O)(=O)c3ccc4[nH]c(=O)ccc4c3)C2)cc1 (stereo not drawn)	x	11.6µM*	-14.8%	x	-23.9%	7.7%
CCOC(=O)CNC(=O)O[C@@H]1C(=O)c2cc(Br)ccc2O[C@H]1c1ccc2c(c1)OCO2	x	x	x	x	x	8.7%
COC(=O)c1sccc1S(=O)(=O)N(CC(=O)NCc1ccc(F)cc1)c1ccc(C)c(C)c1	-10.5%	u	-20.1%	x	-7.1%	1.9%
SMILES	TGFb inhibitor	TDP1 cell CPT	HepG2 tox	IL-1B inflam inh	TDP1 cell noCPT	TDP1 block
CC(C)Oc1ccc(CNC(=O)c2ccccc2NC(=O)c2nsc3ccccc23)cc1	u	u	-22.8%	x	u	2.7%
c1ccc2c(C[C@@H]3CNCCN3CCC34CC5CC(CC(C5)C3)C4)cccc2c1	u	18.4µM*	-85.8%	10.2	u	2.9%
COc1ccc(N2CC(NC(=O)COc3ccc(F)cc3)CC2=O)cc1OC (stereo not drawn)	x	-6.8%	-16.2%	x	-14.1%	-2.6%
CS(=O)(=O)c1nc(-c2cccs2)cc(C(F)(F)F)n1	x	x	x	x	x	11.2%
C=CCn1c(C)nnc1SCC(=O)c1[nH]c(C)c(C(C)=O)c1C	0.0%	-28.6%	6.4%	58.8	-18.8%	5.9%
Cc1ccc(NC(=O)c2sc3nc(-c4ccc(F)cc4)ccc3c2N)cc1F	-14.4%	11.6µM*	-0.8%	x	20.6µM*	4.2%
Cc1ccc(-n2cc(C(=O)c3ccc(N4CCN(C)CC4)cc3)nn2)cc1Cl	-0.3%	0.0%	-2.1%	4.8	20.3%	-0.6%
Cc1cc(C)n(-c2nc(SCC(=O)Nc3nccs3)c3c4c(sc3n2)COC(C)(C)C4)n1	u	u	-3.5%	-0.4	23.1µM*	1.0%
COc1ccc(CCN2C(=O)CC(NC34CC5CC(CC(C5)C3)C4)C2=O)cc1OC (stereo not drawn)	4.6%	u	-13.2%	17.6	18.4µM*	-4.9%
O=C(c1cc(-c2cccnc2)nc2ccc(Cl)cc12)N1CCN(S(=O)(=O)c2cccs2)CC1	-11.3%	u	0.0%	i	16.4µM*	1.4%
Cc1cccc(-n2ncc(C(=O)N3CCN(Cc4ccccc4)CC3)c2C2CCN(C(=O)OC(C)(C)C)CC2)c1	-24.3%	16.4µM*	-11.3%	x	16.4µM*	1.1%
COc1ccc(CCN2C(=O)C=CC2=O)cc1OC	u	0.82µM*	-93.2%	-115.3*	1.3µM*	x
COc1ccc(C[C@@H]2CN3C(=NC[C@@H]3C)N2CCNC(=O)c2ccc(C)c(Br)c2)cc1	-13.8%	23.1µM*	-35.3%	u	13µM*	3.8%
Cc1ccc(C)c(N2CCN(C(=O)c3ccc4c(Cl)c5c(nc4c3)CCCC5)CC2)c1	u	16.4µM*	-28.3%	x	u	3.5%
